Among the data in PubChem BioAssay (EPA / NIEHS) are outcome and AC50 values, retold here.

Experiment [1] can be described thus: ATG_M_61_CIS: Attagene CIS-FACTORIAL HepG2 Assay for M61 Transcription Factor (Internal Marker) (AID 2282937). As to conditions: HepG2 Attagene CIS-FACTORIAL M61 internal marker reporter; actives raise or lower the signal. Summed up:
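Cells were transfected with reporter units under cis-regulatory promoters, treated with chemicals for 24 h, then lysed for RNA. Reporter transcripts were quantified by RT-PCR and capillary electrophoresis, and activity was fitted bidirectionally against DMSO.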

Experiment [2] in a line: ATG_EGR_CIS: Attagene CIS-FACTORIAL HepG2 Assay for human Early Growth Response 1 (EGR1) (AID 2282938). As to conditions: HepG2 Attagene CIS-FACTORIAL EGR reporter mRNA; actives raise or lower the signal. The gist of the method: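 Endogenous TF activity in HepG2 liver cells was gauged through cis-promoter reporter constructs transiently transfected. After 24 h dosing, reporter mRNA was quantified by RT-PCR and capillary electrophoresis, and curves fitted in both directions versus DMSO.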

Experiment [3] in a line: ATG_M_19_CIS: Attagene CIS-FACTORIAL HepG2 Assay for M19 Transcription Factor (Internal Marker) (AID 2282939). The settings on record: HepG2 Attagene CIS-FACTORIAL M19 internal marker reporter; actives raise or lower the signal. The gist of the method:
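Readout: fluorescent reporter-transcript fragments by capillary electrophoresis after RT-PCR. Human HepG2 liver cells carried transfected MRTU constructs reporting endogenous transcription-factor activity; exposure 24 h. Gain or loss of signal fitted relative to DMSO.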

A short description of experiment [4]: ATG_Ets_CIS: Attagene CIS-FACTORIAL HepG2 Assay for human Erythroblast Transformation Specific (ETS) (AID 2282941). As to conditions: HepG2 ETS cis-reporter transcription, actives raise or lower the signal. The gist of the method:
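RT-PCR/capillary electrophoresis fluorescence read-out of reporter mRNA; HepG2 transient multi-reporter transfection; 24 h compound exposure; gain or loss of signal fitted bidirectionally relative to DMSO.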

Experiment [5] deals with Hepatocyte nuclear factor 3-beta (Homo sapiens) (UniProt Q9Y261). Nature of the experiment: ATG_FoxA2_CIS: Attagene CIS-FACTORIAL HepG2 Assay for human Forkhead box A2 (FOXA2) (AID 2282942). The settings on record: HepG2 cis-reporter transcription factor activity, 24 h; actives raise or lower the signal. Summed up: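 Endogenous transcription factor activity was read in HepG2 cells carrying transiently transfected cis-promoter reporter units. After 24 h dosing, reporter mRNA was quantified by RT-PCR and capillary electrophoresis, and values fitted bidirectionally versus DMSO.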

Experiment [6] in a line: ATG_FoxO_CIS: Attagene CIS-FACTORIAL HepG2 Assay for human Forkhead box O (FoxO) (AID 2282943). As to conditions: HepG2 Attagene cis-reporter, FoxO element, mRNA; actives raise or lower the signal. The gist of the method: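 HepG2, transient MRTU transfection (cis element, endogenous TFs). Dose 24 h. TriZol RNA → oligo(dT) RT → PCR → 6-FAM primer extension → HpaI cut → CE. Gain/loss vs DMSO.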

Experiment [7] in a line: ATG_GATA_CIS: Attagene CIS-FACTORIAL HepG2 Assay for human GATA Binding Protein (AID 2282944). As to conditions: HepG2 GATA cis-element reporter, Attagene multiplex mRNA; actives raise or lower the signal. The gist of the method: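 Read-out: fluorescent reporter mRNA fragments resolved by capillary electrophoresis after RT-PCR. Human liver HepG2 cells carried transiently transfected cis-regulated reporter constructs; chemicals incubated 24 h; gain or loss of signal fitted relative to DMSO.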

Experiment [8] is described as follows: ATG_ISRE_CIS: Attagene CIS-FACTORIAL HepG2 Assay for human Interferon Regulatory Factor 1 (IRF1) binding to an Interferon-Stimulated Response Element (ISRE) (AID 2282948). As to conditions: HepG2 ISRE cis-reporter (Attagene), mRNA transcription readout; actives raise or lower the signal. Summed up: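 Read-out: fluorescent RT-PCR products resolved by capillary electrophoresis, reporting endogenous transcription factor activity via ISRE-driven reporter mRNA in transfected HepG2 cells dosed for 24 h; gain or loss fitted relative to DMSO.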

A short description of experiment [9]: ATG_M_32_CIS: Attagene CIS-FACTORIAL HepG2 Assay for M32 Transcription Factor (Internal Marker) (AID 2282949).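 Also: background control marker of the multiplexed CIS panel rather than a real target.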 As to conditions: HepG2 Attagene cis-factorial M32 reporter, mRNA; actives raise or lower the signal. The gist of the method:
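Using DMSO as baseline, bidirectional curve fits were applied to reporter mRNA signals. These came from transiently transfected HepG2 cells exposed for 24 h, with RNA analysed by RT-PCR, FAM primer extension, HpaI digestion and CE.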

A short description of experiment [10]: ATG_M_06_CIS: Attagene CIS-FACTORIAL HepG2 Assay for M06 Transcription Factor (Internal Marker) (AID 2282950). The settings on record: HepG2 Attagene CIS-FACTORIAL M06 internal marker reporter; actives raise or lower the signal. Summed up:
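Terse: HepG2, transient MRTU transfection (FuGene 6), 24 h dosing; total RNA, oligo(dT) RT, PCR, FAM label, HpaI cut, capillary electrophoresis; bidirectional fit vs DMSO baseline; background-control endpoint.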

Experiment [11] addresses Hepatocyte nuclear factor 6 (Homo sapiens) (UniProt Q9UBC0). Nature of the experiment: ATG_HNF6_CIS: Attagene CIS-FACTORIAL HepG2 Assay for human Hepatocyte Nuclear Factor 6 (HNF6) (AID 2282952). As to conditions: HepG2 Attagene cis-factorial HNF6 reporter transcription; actives raise or lower the signal. Summed up: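 Endogenous transcription factor activity in human HepG2 liver cells was captured through cis-regulated reporter constructs. After 24 h treatment, reporter mRNA was measured by RT-PCR with capillary electrophoresis, and activity was fitted in both directions relative to DMSO.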

For experiment [12], the target named is Heat shock factor protein 1 (Homo sapiens) (UniProt Q00613). Nature of the experiment: ATG_HSE_CIS: Attagene CIS-FACTORIAL HepG2 Assay for human Heat Shock Transcription Factor 1 (HSE) (AID 2282953). As to conditions: HepG2 HSE cis-reporter, Attagene RNA transcription; actives raise or lower the signal. Summed up: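 Read-out: fluorescence of reporter-specific RT-PCR fragments separated by capillary electrophoresis. HepG2 carrying transfected cis-element reporter units; 24 h dosing; activity fitted in both directions relative to DMSO baseline.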

Experiment [13] in a line: ATG_MRE_CIS: Attagene CIS-FACTORIAL HepG2 Assay for human Metal Responsive Element (MRE) (AID 2282954). As to conditions: HepG2 MRE cis-reporter transcription, Attagene multiplex; actives raise or lower the signal. The gist of the method:
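Multiplexed cis-reporter assay in human HepG2 liver cells, 24 h incubation with test chemical. Reporter transcripts measured by RT-PCR and capillary electrophoresis; values from bidirectional curve fitting versus DMSO.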

Experiment [14] in a line: ATG_GLI_CIS: Attagene CIS-FACTORIAL HepG2 Assay for human Zinc Finger Protein GLI1 (AID 2282945). The settings on record: HepG2, Attagene cis-factorial reporter mRNA, GLI element; actives raise or lower the signal. The gist of the method: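 Bidirectional curve fits relative to DMSO, using reporter mRNA levels from RT-PCR plus capillary electrophoresis. Cells were HepG2 transiently carrying cis-regulated reporter constructs, harvested 24 h after dosing.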

In experiment [15] the target is Hypoxia-inducible factor 1-alpha (Homo sapiens) (UniProt Q16665). In words: ATG_HIF1a_CIS: Attagene CIS-FACTORIAL HepG2 Assay for human Hypoxia Inducible Factor 1 (HIF1A) (AID 2282951). As to conditions: HepG2 Attagene cis-factorial HIF1a reporter transcription; actives raise or lower the signal. Summed up:
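Measures endogenous transcription-factor activity through cis-regulated reporter mRNA in HepG2. Cells dosed 24 h; transcripts quantified by RT-PCR with 6-FAM-labelled products separated by capillary electrophoresis; DMSO serves as negative control.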

A short description of experiment [16]: ATG_PBREM_CIS: Attagene CIS-FACTORIAL HepG2 Assay for human Phenobarbital-responsive Enhancer Module (PBREM) (AID 2282955). The settings on record: HepG2 PBREM cis-reporter, Attagene multiplexed transcription; actives raise or lower the signal. Summed up: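 Fluorescence of labelled reporter cDNA fragments, resolved by capillary electrophoresis, gives mRNA induction in transfected HepG2 cells treated for 24 h; DMSO serves as negative control and baseline.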

Experiment [17] in a line: ATG_ERE_CIS: Attagene CIS-FACTORIAL HepG2 Assay for Estrogen Response Element (ERE) (AID 2282940). The settings on record: HepG2 ERE cis-reporter, Attagene RNA transcript; actives raise or lower the signal. The gist of the method: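 Readout: reporter mRNA induction by RT-PCR, FAM-labelled primer extension, HpaI digestion and capillary electrophoresis, 24 h after dosing transfected HepG2 cells. Endogenous transcription factors act on cis-element-regulated reporters. Gain or loss fitted against DMSO.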

Experiment [18] has as its target Bile acid receptor (Homo sapiens) (UniProt Q96RI1). Nature of the experiment: ATG_IR1_CIS: Attagene CIS-FACTORIAL HepG2 Assay for human Nuclear Receptor Subfamily 1 Group H Member 4 (NR1H4), IR1 submotif (AID 2282946). The settings on record: IR1 reporter transcription, actives raise or lower the signal. The gist of the method:
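HepG2 cells transiently transfected with multiplexed cis-element reporter units read endogenous transcription factor activity. After 24 h compound exposure, reporter mRNA was quantified by RT-PCR, fluorescent labelling, HpaI digestion and capillary electrophoresis; bidirectional fitting versus DMSO baseline.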

A short description of experiment [19]: ATG_GRE_CIS: Attagene CIS-FACTORIAL HepG2 Assay for human Glucocorticoid Response Elements (GRE) (AID 2282947). The settings on record: HepG2 GRE cis-reporter, Attagene multiplex mRNA; actives raise or lower the signal. The gist of the method:
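Multiplexed cis-reporter mRNA induction, HepG2, 24 h post-dose. RT-PCR, FAM-labelled, HpaI-digested amplicons by CE. Bidirectional fit vs DMSO.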

Calls of active or inactive are those of the source. The calls were made as follows: active = hit-call score of the fitted dose curve at least 0.9, where 1 is the maximum; inactive = score below 0.9.

Chain of Heat shock factor protein 1 (Homo sapiens) (Q00613 whole entry, looked up, the tested form may be a part): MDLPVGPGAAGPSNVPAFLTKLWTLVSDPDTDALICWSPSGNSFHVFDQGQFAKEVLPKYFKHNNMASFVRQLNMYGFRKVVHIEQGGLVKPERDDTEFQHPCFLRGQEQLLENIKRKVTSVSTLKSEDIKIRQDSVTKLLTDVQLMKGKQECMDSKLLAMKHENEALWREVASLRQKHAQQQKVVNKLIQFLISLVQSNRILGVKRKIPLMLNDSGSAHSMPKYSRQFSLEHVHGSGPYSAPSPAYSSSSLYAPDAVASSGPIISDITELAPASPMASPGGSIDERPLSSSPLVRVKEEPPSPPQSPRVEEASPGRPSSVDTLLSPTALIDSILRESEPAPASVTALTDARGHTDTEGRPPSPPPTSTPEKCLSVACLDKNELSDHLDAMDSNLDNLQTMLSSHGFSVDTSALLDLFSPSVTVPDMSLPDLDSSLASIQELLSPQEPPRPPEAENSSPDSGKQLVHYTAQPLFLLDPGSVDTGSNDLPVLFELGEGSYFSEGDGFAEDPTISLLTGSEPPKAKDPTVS
Chain of Hepatocyte nuclear factor 6 (Homo sapiens) (Q9UBC0 whole entry, looked up): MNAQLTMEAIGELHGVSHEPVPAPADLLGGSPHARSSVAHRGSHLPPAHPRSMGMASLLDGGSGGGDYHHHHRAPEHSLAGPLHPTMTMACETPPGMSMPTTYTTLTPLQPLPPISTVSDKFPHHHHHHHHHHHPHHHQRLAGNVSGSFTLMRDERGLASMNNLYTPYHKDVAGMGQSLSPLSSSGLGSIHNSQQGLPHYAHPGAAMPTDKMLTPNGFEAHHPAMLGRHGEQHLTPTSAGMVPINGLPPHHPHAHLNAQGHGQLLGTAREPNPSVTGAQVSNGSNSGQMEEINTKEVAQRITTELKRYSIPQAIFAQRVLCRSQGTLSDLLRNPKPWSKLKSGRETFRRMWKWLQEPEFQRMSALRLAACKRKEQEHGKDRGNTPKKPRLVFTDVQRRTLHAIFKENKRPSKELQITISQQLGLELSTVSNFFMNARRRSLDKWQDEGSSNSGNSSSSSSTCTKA
Chain of Hypoxia-inducible factor 1-alpha (Homo sapiens) (Q16665 whole entry, looked up): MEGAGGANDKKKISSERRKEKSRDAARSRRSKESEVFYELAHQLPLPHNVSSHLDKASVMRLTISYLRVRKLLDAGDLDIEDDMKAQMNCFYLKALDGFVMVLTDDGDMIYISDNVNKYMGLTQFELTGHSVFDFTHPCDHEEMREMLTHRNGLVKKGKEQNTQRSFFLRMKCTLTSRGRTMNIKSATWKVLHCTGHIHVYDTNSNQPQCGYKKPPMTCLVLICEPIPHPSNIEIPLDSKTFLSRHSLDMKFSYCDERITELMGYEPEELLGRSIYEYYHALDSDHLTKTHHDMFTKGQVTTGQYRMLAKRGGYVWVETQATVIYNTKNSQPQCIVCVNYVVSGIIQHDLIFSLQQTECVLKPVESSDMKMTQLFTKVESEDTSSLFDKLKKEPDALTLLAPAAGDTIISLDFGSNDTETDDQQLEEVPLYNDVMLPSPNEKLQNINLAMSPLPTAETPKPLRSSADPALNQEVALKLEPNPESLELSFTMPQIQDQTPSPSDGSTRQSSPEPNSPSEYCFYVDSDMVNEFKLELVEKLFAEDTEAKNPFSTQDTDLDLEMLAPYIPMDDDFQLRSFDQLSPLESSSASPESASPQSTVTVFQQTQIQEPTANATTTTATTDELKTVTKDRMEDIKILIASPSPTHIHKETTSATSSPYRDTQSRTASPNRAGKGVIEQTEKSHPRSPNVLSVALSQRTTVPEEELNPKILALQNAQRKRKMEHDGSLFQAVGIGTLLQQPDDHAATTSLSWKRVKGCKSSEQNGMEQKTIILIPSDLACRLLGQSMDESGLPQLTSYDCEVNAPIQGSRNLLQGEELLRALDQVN
Chain of Hepatocyte nuclear factor 3-beta (Homo sapiens) (Q9Y261 whole entry, looked up): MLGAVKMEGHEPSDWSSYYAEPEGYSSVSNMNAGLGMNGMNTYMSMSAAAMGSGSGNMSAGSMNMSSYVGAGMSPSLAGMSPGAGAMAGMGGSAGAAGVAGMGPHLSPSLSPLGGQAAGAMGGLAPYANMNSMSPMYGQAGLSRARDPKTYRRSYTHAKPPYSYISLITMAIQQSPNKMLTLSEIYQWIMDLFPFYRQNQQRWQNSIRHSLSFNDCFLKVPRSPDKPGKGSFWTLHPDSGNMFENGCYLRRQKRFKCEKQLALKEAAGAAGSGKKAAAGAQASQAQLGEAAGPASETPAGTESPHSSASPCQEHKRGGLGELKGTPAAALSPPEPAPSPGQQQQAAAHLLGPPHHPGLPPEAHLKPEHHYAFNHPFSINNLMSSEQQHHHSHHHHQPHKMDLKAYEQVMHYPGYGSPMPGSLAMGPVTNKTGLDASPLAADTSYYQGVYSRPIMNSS
Chain of Bile acid receptor (Homo sapiens) (Q96RI1 whole entry, looked up): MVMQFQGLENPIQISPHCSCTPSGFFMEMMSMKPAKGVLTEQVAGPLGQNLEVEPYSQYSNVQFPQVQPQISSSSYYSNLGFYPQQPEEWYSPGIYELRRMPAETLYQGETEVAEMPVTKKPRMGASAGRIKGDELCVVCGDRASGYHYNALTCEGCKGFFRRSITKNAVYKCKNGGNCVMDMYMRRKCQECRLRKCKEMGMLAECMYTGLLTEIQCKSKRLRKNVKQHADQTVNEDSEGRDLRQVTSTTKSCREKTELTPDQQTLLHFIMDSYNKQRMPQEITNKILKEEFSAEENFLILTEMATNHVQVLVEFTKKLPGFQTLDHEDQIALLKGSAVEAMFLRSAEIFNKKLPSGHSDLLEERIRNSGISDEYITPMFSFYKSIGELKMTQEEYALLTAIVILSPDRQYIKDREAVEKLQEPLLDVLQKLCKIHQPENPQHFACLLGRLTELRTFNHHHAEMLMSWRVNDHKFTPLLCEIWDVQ

As for `NCCCCCCN`, the compound was classed as inactive in [1], in experiment [2], in experiment [3], in [4], in [5] and in experiment [6]. Further, the compound was classed as inactive in [7], in [8], in [9], in experiment [10], in [11] and in experiment [12]. Further, the result in [13] was inactive.

On to `CCCCCCCCCCCCN(CCCCCCCCCCCC)CCCCCCCCCCCC`, for which the compound was classed as inactive in experiment [1], in experiment [2], in [3], in experiment [4], in experiment [5] and in experiment [6]. For the same compound, the call in experiment [7], in experiment [14], in experiment [8], in experiment [9], in experiment [10] and in experiment [15] was inactive. Besides, the compound was called inactive in experiment [11], in [12], in [13] and in experiment [16].

In the case of `Cc1c(N(C)C)c(=O)n(-c2ccccc2)n1C`, the call in experiment [1], in experiment [2], in [3], in experiment [17], in [4] and in [5] was inactive. Besides, the result in experiment [6], in experiment [7], in experiment [14], in [18], in experiment [19] and in experiment [8] was inactive. The compound was called inactive in experiment [9], in [10], in experiment [11], in [12], in experiment [13] and in experiment [16].

Take `CC(=O)C(=O)O`: the result in experiment [1], in [2], in experiment [5], in [6], in [7] and in experiment [14] was inactive. For the same compound, the compound was classed as inactive in experiment [8], in experiment [10], in experiment [11], in experiment [12], in [13] and in [16].

Consider `CCc1ccc(C=O)cc1`, for which the compound was called inactive in experiment [1], in [2], in [4], in experiment [5], in experiment [6] and in experiment [7]. For the same compound, the call in [14], in experiment [19], in experiment [8], in experiment [9], in experiment [10] and in experiment [15] was inactive. Moreover, the result in experiment [11], in experiment [12], in [13] and in experiment [16] was inactive.

As to `O=C=NC1CCC(CC2CCC(N=C=O)CC2)CC1` (stereo not drawn), the call in experiment [1], in experiment [2], in [4], in experiment [5], in [6] and in experiment [7] was inactive. For the same compound, the outcome in experiment [19], in experiment [8], in experiment [15], in [11] and in experiment [13] was inactive. The AC50 in experiment [3] is 100 µM (active); in [14], 174 µM (active); in experiment [9] it was 164 µM (active); in [16], 63.1 µM (active).

Consider `O=C(O)CCCCCCCC(=O)O`, for which the outcome in experiment [1], in experiment [2], in experiment [3], in experiment [4], in experiment [5] and in [6] was inactive. Further, the result in experiment [7], in experiment [8], in experiment [9], in experiment [11], in [12] and in experiment [13] was inactive. In addition, in experiment [16], the result was inactive.

As for `CCCCCCCCCCCCSC`, the compound was called inactive in experiment [1], in experiment [2], in [3], in experiment [4], in [5] and in experiment [6]. The call in experiment [14], in [18], in experiment [19], in [8], in [9] and in [10] was inactive. The result in experiment [15], in experiment [11], in [12], in experiment [13] and in [16] was inactive.

With `C=CC[N+](C)(C)CC=C`, the outcome in [1], in experiment [2], in experiment [5], in [6], in experiment [7] and in experiment [14] was inactive. Besides, the call in experiment [19], in experiment [8], in experiment [9], in experiment [10], in experiment [15] and in experiment [11] was inactive. Also, in experiment [13], the outcome was inactive.

One may read the AC50 as the midpoint of the concentration-response curve, whichever way the signal moves.
